Source: PubChem BioAssay
Most compounds without a hit are left out; they make up all but 2.4% or so of the library.
p97 ATPase inh = blocks human p97 ATPase activity. recombinant p97 ATPase, Kinase-Glo ATP luminescence, 3 h. inhibition, % at 8 µM. 220,000 compounds, 0.42% hits. AID 1481; in the data active = inhibition above about 15%
Target sequence (P55072 whole entry, looked up): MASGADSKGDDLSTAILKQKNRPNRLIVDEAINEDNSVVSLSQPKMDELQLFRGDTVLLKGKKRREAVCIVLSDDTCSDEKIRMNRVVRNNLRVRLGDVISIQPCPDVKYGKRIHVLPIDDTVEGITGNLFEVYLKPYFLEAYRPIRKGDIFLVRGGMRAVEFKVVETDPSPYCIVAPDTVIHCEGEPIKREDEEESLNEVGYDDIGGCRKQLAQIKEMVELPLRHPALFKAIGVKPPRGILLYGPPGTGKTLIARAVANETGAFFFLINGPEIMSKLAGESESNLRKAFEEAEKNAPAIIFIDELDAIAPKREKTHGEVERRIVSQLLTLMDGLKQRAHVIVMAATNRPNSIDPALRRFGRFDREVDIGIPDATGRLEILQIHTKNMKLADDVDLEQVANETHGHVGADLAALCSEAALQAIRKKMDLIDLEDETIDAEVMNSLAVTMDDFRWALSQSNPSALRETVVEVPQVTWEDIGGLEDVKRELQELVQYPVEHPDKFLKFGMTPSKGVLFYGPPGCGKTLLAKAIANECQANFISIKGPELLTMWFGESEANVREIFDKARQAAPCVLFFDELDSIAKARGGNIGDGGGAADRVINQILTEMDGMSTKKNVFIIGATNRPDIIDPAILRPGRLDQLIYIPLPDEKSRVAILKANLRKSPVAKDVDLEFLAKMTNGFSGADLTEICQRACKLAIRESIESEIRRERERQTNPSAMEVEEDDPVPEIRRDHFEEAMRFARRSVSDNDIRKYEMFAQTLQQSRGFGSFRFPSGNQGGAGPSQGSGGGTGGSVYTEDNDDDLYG
EP2 modulator = modulators of human EP2 prostaglandin E2 receptor. P43116. induction, % at 25 µM. 260,000 compounds, 0.83% hits. EP2-expressing cells, cAMP HTRF FRET, PGE2 co-stimulation;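 active = compounds whose cAMP rise, as percent of the full-agonist control response, exceeds 60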;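 also: rat C6 glioma line stably carrying human EP2 under a CMV promoter; the protocol text gives 20 µM as final concentration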
EP2 antag = blocks the human prostaglandin E2 receptor EP2 | P43116 | C6 glioma cells expressing human EP2, cAMP TR-FRET; cells stimulated with saturating PGE2 | inhibition, % at 25 µM | 260,000 compounds, 0.52% hits | AID 1422;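 active = percent inhibition above 40 after rounding to a whole number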;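 also: rat C6 glioma host cells with rolipram phosphodiesterase inhibitor present; the protocol text gives 20 µM as final concentration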
Arbovirus anti = antivirals against arbovirus infection; arbovirus infection cell-based antiviral screen; inhibition, % at 10 µM; 200,000 compounds, 0.37% hits; AID 1251; in the data active = inhibition above about 30%
Hck Nef HTS = inhibitors of human Hck kinase activated by Nef; P08631; Recombinant Hck-YEEI plus Nef, Z-Lyte FRET kinase assay; inhibition, % at 20 µM; 220,000 compounds, 0.68% hits;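 active = Hck-Nef kinase inhibition above about 50%, limit read from the data; inactive = inhibition below that limit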
EP2 confirm = human EP2 receptor cAMP induction, negative in counter-screens | shares compounds with EP2 modulator | C6 glioma EP2 cells, cAMP HTRF induction; plus low (about EC15) PGE2 agonist | calls only at 20 µM (by protocol) | 1,300 compounds, 47% hits;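 active = cAMP induction above 50% in the main assay while under 30% in all four parallel counter assays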;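 also: rat C6 glioma cells stably expressing human EP2 receptor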
Of the large screens only hits and unclear results are named; the others gave an inactive call (follow-up assays come after a bar, where shown).

O=C(O)c1ccc(-c2ccccc2Cl)o1	EP2 modulator 69.4 | EP2 confirm inactive
O=S(Cc1cc(Sc2ccccc2)nc(-c2ccccc2)n1)c1ccccc1 (stereo unspecified)	EP2 modulator 71 | EP2 confirm active
O=C(NC1CCN(C(=O)Nc2ccccc2Cl)CC1)C1CCCCC1	none (no result: p97 ATPase inh, Arbovirus anti, Hck Nef HTS)
S=c1nc[nH]c2c1[nH]c1ccccc12	EP2 modulator 82.7 | EP2 confirm inactive
Cc1c(Oc2ccc(C(F)(F)F)cc2[N+](=O)[O-])ccc2c3c(c(=O)oc12)CCC3	none
Nc1n[nH]c(Cc2ccccc2)n1	none (no result: p97 ATPase inh, Arbovirus anti, Hck Nef HTS)
CC(C)c1nc(N2CCN(C(=O)c3ccccc3)CC2)c(C#N)c2c1COC(C)(C)C2	EP2 modulator 76.9 | EP2 confirm active
CCCCc1n[nH]c(=S)n1Cc1ccc(Cl)cc1	none | EP2 confirm inactive
Cc1occc1-c1nnc(SCC(=O)c2ccc(F)cc2)n1Cc1ccco1	none
Cn1c(=O)c2c(ncn2CCSS(=O)(=O)O)n(C)c1=O	EP2 modulator 61 (no result: p97 ATPase inh, Arbovirus anti, Hck Nef HTS) | EP2 confirm inactive
O=c1c(O)c(-c2ccccc2)oc2ccc3occc3c12	EP2 modulator 74 (no result: p97 ATPase inh, Arbovirus anti, Hck Nef HTS) | EP2 confirm active
Cc1oc(C(=O)N2CCC3(CC2)Nc2ccccc2-n2cccc23)cc1CN1CCOCC1	none (no result: p97 ATPase inh, EP2 antag, Arbovirus anti, Hck Nef HTS)
O=C(Nc1cccc(-c2nc3ccccc3o2)c1)c1cccnc1	none
Cc1cc(C)c2c(N)c(C(=O)Nc3ccc4sc(C)nc4c3)sc2n1	none (no result: p97 ATPase inh, Arbovirus anti, Hck Nef HTS)
COc1ccc(-n2c(=S)[nH]c3cc(C(=O)NCc4ccco4)ccc3c2=O)cc1OC	none
Cc1c(C(=O)Nc2cccc3cccnc23)oc2ccccc12	EP2 modulator 65 | EP2 confirm active
CNc1oc(-c2ccc(Cl)cc2)nc1P(=O)(c1ccccc1)c1ccccc1	EP2 modulator 68 | EP2 confirm active
NC(=O)c1csc(-c2ccncc2)n1	none
COc1ccc(-c2cc(C(F)(F)F)nc(N3CCCCC3)n2)cc1OC	none | EP2 confirm active
Cc1ccc(-n2c(C)cc3c2CC(C)(C)CC3=O)cc1C	none
CCOC(=O)c1c(N)nn(C(=O)C(C)(C)C)c1-c1ccccc1	EP2 modulator 78 | EP2 confirm active
CCCNC(=O)Cn1nc(-c2cc3c(s2)CCC3)oc1=O	none (no result: p97 ATPase inh, Arbovirus anti, Hck Nef HTS)
O=C(O)c1cc(-c2ccc3cc4c(cc3c2)OCO4)nc2ccccc12	none (no result: p97 ATPase inh, Arbovirus anti, Hck Nef HTS)
CCn1c(SCC(=O)Nc2sc3c(c2C#N)CCCC3)nc2sc3c(c2c1=O)CCC3	none (no result: p97 ATPase inh, Arbovirus anti, Hck Nef HTS)
O=C(Cn1nc(-c2cccnc2)oc1=O)N1CCCCCC1	none (no result: p97 ATPase inh, EP2 antag, Arbovirus anti, Hck Nef HTS)
CCOC(=O)C1CCN(c2c(C(=O)c3ccccc3)cnc3ccc(CC)cc23)CC1	EP2 modulator 77 | EP2 confirm inactive
COC(=O)n1c(=S)oc2cc(Cl)ccc21	none
CCN(Cc1cc(Cl)cc(C)c1O)Cc1c(O)ccc2ccccc12	none (no result: p97 ATPase inh, Arbovirus anti, Hck Nef HTS) | EP2 confirm inactive
CC(=O)CCCCn1cnc2c1c(=O)n(C)c(=O)n2C	none (no result: EP2 modulator, Hck Nef HTS)
CCOC(=O)/C(N=Nc1c(Br)cc(Br)cc1Br)=C(\C)O	EP2 modulator 68 | EP2 confirm inactive
CCOC(=O)/C(C#N)=C/c1cc2ccc(C)cc2nc1Cl	none
c1ccc(-c2nc3ccccc3s2)nc1	none
O=C(NCCCl)c1c(O)c2ccccc2[nH]c1=O	none (no result: p97 ATPase inh, Arbovirus anti, Hck Nef HTS)
Cc1nn2c(N3CCCC3)cc(C(C)C)nc2c1-c1ccccc1	EP2 modulator 75.4 | EP2 confirm active
CCCN1CCN(c2ncnc3scc(C4COc5ccccc5O4)c23)CC1 (stereo unspecified)	none
CCc1cccc(C)c1NC(=O)COC(=O)C1CC(=O)N(c2ccc(OC(C)C)cc2)C1 (stereo unspecified)	none (no result: p97 ATPase inh, Arbovirus anti, Hck Nef HTS)
CCOc1ccc(CN2CCC(O)(c3ccccc3)C2)cc1Cn1ccnc1 (stereo unspecified)	none (no result: p97 ATPase inh, Arbovirus anti, Hck Nef HTS)
CCOC(=O)C1CCN(C(c2cc3ccc(C)c(C)c3[nH]c2=O)c2nnnn2C2CCCC2)CC1 (stereo unspecified)	none (no result: p97 ATPase inh, Arbovirus anti, Hck Nef HTS)
COc1ccc(C(=O)c2cnc3ccccc3c2-c2ccccc2)cc1	EP2 modulator 92.5 | EP2 confirm active
Cc1cc2c(NC(=O)Nc3ccccc3)cccc2nn1	none (no result: Arbovirus anti)
CC(=O)O[C@@H]1c2c(ccc3ccc(=O)oc23)OC(C)(C)[C@@H]1OC(=O)CC(C)C	EP2 modulator 64 (no result: p97 ATPase inh, Arbovirus anti, Hck Nef HTS) | EP2 confirm active
COCC(=O)N(C)c1nnc(-c2cnc(C)cn2)s1	EP2 modulator 71.0 | EP2 confirm inactive
O=C(Nc1ccc(Cl)cc1)C(c1ccccc1)N1CCOCC1 (stereo unspecified)	none
Cc1ccc(-c2cc3ccccc3nc2N2CCOCC2)cc1	EP2 modulator 73.3 | EP2 confirm inactive
Cc1cc(C)n(-c2cc(-c3ccccc3)nc(C)n2)n1	EP2 modulator 68.9 | EP2 confirm inactive
Cc1ccc(C(C)C)c(OCCn2c(=O)oc3ccccc32)c1	EP2 modulator 61.0 | EP2 confirm inactive
O=C(Cn1nnc(-c2ccccc2NC(=O)C23CC4CC(CC(C4)C2)C3)n1)NC1CCCCC1	none (no result: p97 ATPase inh, Arbovirus anti, Hck Nef HTS)
O=C(Nc1ccccc1N1CCCCC1)c1cnccn1	EP2 modulator 66 | EP2 confirm active
CCn1c(SCC(=O)Nc2cccc(C)c2)nnc1-c1ccco1	none (no result: p97 ATPase inh, Arbovirus anti, Hck Nef HTS)
Cc1cc(C)n(-c2nc3ccccc3nc2Nc2ccc3[nH]c(=O)[nH]c3c2)n1	EP2 modulator 83 | EP2 confirm inactive
O=C(Nc1cccc2cccnc12)c1ccc(Br)o1	EP2 modulator 69 | EP2 confirm inactive
C=CCOc1ccc(C2NC(=O)NC(C)=C2C(=O)OC(C)C)cc1 (stereo unspecified)	none (no result: p97 ATPase inh, Arbovirus anti, Hck Nef HTS)
COC(=O)c1ccccc1NC(=O)c1cnn2c(C(F)F)cc(C3CC3)nc12	EP2 modulator 76 | EP2 confirm inactive
O=C(CN1CCC(c2nc3ccccc3[nH]2)CC1)Nc1nccs1	none (no result: p97 ATPase inh, Arbovirus anti, Hck Nef HTS)
Cc1ccc(-c2cccc(C(=O)NCc3ccccc3)n2)c2ccccc12	EP2 modulator 66 | EP2 confirm active
CCCCOC(=O)n1c(=S)oc2cc(Cl)ccc21	EP2 modulator 71 | EP2 confirm inactive
C=CCSc1nc2ccccc2n1S(=O)(=O)c1ccc(C)cc1	EP2 modulator 66.6 | EP2 confirm active
CN(C)c1nccc(N(Cc2ccccc2)Cc2ccccc2)c1C#N	EP2 modulator 67.9 | EP2 confirm active
c1ccc(C2=Nc3ccccc3NC(c3ccccc3)C2)cc1 (stereo unspecified)	EP2 modulator 65 | EP2 confirm active
COc1ccc(S(=O)(=O)N(CC(=O)NCc2ccco2)c2ccc(F)cc2)cc1OC	none (no result: p97 ATPase inh, Arbovirus anti, Hck Nef HTS)
CN(C)c1nc(-c2ccccc2)c2cnn(Cc3ccccc3)c2n1	EP2 modulator 73.3 | EP2 confirm active
